In the supplement of paper PMC12350171:
Structures can show the parent of a compound that is named as a salt.

test system: Haemophilus parainfluenzae; test: growth AUC normalised to DMSO control (fraction of control); higher = less growth inhibition, active = hit call of the paper; settings: 20 µM;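 active = AUC significantly below DMSO controls by Student t-fit with adjusted P under 0.01; inactive = not significantly reduced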
Method in brief: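 Pathogens were passaged twice under anaerobic conditions, then inoculated into pre-reduced mGAM plates at a starting OD578 of 0.01, with compound at 20 μM and 1% DMSO, and sealed with breathable membranes. For Haemophilus parainfluenzae, the medium was supplemented with hemin and NAD. OD578 was read every hour for 24 h in three biological replicates. Growth-curve AUC was calculated by the trapezoidal rule up to the exponential-to-stationary transition and normalised to DMSO controls on the same plate.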

SMILES	growth AUC normalised to DMSO control
Cc1cnc(C(=O)O)c[n+]1[O-] [Acipimox]	0.94 (inactive)
COc1ccccc1Oc1c(NS(=O)(=O)c2ccc(C(C)(C)C)cc2)nc(-c2ncccn2)nc1OCCO [Bosentan]	0.966 (inactive)
Cc1ccc(-c2ncc(Cl)cc2-c2ccc(S(C)(=O)=O)cc2)cn1 [Etoricoxib]	1 (inactive)
O=P(O)(O)C(Cl)(Cl)P(=O)(O)O [Clodronate disodium]	0.965 (inactive)
CC(C)(C)C(=O)OCOC(=O)[C@@H]1N2C(=O)[C@@H](NC(=O)[C@H](N)c3ccccc3)[C@H]2SC1(C)C [Pivampicillin]	0.942 (inactive)
COc1ccc2c3c1O[C@H]1C[C@@H](O)C=C[C@@]31CCN(C)C2 [Galanthamine hydrobromide]	0.988 (inactive)
Oc1c(I)cc(Cl)c2cccnc12 [Clioquinol]	1.03 (inactive)
COC(=O)C1=C(C)NC(C)=C(C(=O)OCCN(C)Cc2ccccc2)C1c1cccc([N+](=O)[O-])c1 (stereo not drawn) [Nicardipine hydrochloride]	1.01 (inactive)
